Here are results for 40 molecules from PubChem BioAssay (NCATS).

Values without a mark were called inactive. How the calls were made is not given here.
Potency means the concentration at half of the fitted maximal effect.

The subject of the assay is HIV-1 nucleocapsid protein NCp7 (binding to TG oligonucleotide). Description: HIV Nucleocapsid (AID 346).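 Further: potency is for inhibitors that block NC binding and lower polarization.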 The conditions noted are these: HIV-1 NC / fluorescein-TGTGTGTG probe, fluorescence polarization. In short, it runs like this:
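Fluorescence polarization binding of 100 nM HIV-1 NC to 10 nM fluorescein-labelled TG4xF oligonucleotide. Buffer was Hepes pH 7.5 with 250mM NaCl, 1uM ZnCl2, TCEP and 2-mercaptoethanol. Compounds were incubated 1 hr at room temperature before the read.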
In general terms: Fluorescence polarisation rises when a labelled molecule tumbles more slowly, as on binding a larger partner.
As for `COc1ccc(C(=O)N2CCC3(CCCN(c4cccc(-c5ccccc5)c4)C3)CC2)cc1`, the Potency was > 20 µM.

On to `CC(=O)N1CCC2(CC1)CCN(c1ncccn1)CC2`, for which the Potency was > 20 µM.

In the case of `COc1ccc(-c2nc3cnc(Oc4ccccc4)nc3n(Cc3cccs3)c2=O)cc1`, the Potency is > 20 µM.

As for `CN1CCCC2(CCN(C(=O)c3cnccn3)CC2)C1`, the Potency is > 20 µM.

As to `Cc1noc(C)c1-c1nc(N2CCNCC2)c2ccccc2n1`, the Potency is > 20 µM.

`Cc1noc(C)c1-c1cncnc1NC1CC1`: the Potency is > 20 µM.

As to `COCC(=O)N1CCC2(CCN(Cc3ccncc3)CC2)CC1`, the Potency is > 20 µM.

For `Cc1noc(C)c1C(=O)N1CCC[C@@]2(CCN(C(=O)Nc3cccc(F)c3)C2)C1`, the Potency was > 20 µM.

Consider `COc1ccc(-c2nc3cnc(N4CCN(C)CC4)nc3n(C3CC3)c2=O)cc1`, for which the Potency was > 20 µM.

For the molecule `COc1ccc(-c2nc3cnc(N4CCN(C)CC4)nc3n(-c3ccc(OC)cc3)c2=O)cc1`, the Potency was > 20 µM.

As to `O=C(c1ccco1)N1CCC2(CCN(Cc3ccncc3)CC2)CC1`, the Potency was > 20 µM.

On to `COCCNc1ncnc2ccc(-c3ccoc3)cc12`, for which the Potency is > 20 µM.

Consider `COCCn1c(=O)cnc2cnc(Nc3ccccc3)nc21`, for which the Potency was > 4 µM.

As to `Cn1c(=O)c(-c2ccc(F)cc2)nc2cnc(Nc3ccccc3)nc21`, the Potency is > 20 µM.

On to `Cc1nc2cnc(N3CCOCC3)nc2n(Cc2ccc(F)cc2)c1=O`, for which the Potency is > 20 µM.

For `Cc1cccc(CNc2cc(-c3ccc(C(=O)N(C)C)cc3)ncn2)c1`, the Potency was > 20 µM.

Consider `Cc1ccccc1-c1nccc(Nc2ccc(F)cc2)n1`, for which the Potency was > 20 µM.

Turning to `CC(=O)N1CCC2(CC1)CN(C(c1ccccc1)c1ccccc1)C2`, the Potency is > 20 µM.

As to `Cc1nc2cnc(N(C)C)nc2n(C)c1=O`, the Potency is > 20 µM.

As to `COCC(=O)N1CCC2(CCCN(Cc3ccccc3OC)C2)CC1`, the Potency is > 20 µM.

With `CCNc1ncc2nc(-c3cc(F)cc(F)c3)c(=O)n(Cc3cccs3)c2n1`, the Potency is > 20 µM.

Turning to `COc1ccccc1CCn1c(=O)c(-c2ccc(F)cc2)nc2cncnc21`, the Potency is > 20 µM.

In the case of `COCCn1c(=O)c(-c2ccc(F)cc2)nc2cnc(OC)nc21`, the Potency is > 20 µM.

As to `CNc1ccnc(-c2ccccc2C(F)(F)F)n1`, the Potency is > 20 µM.

With `COc1ccc(Oc2ncc3nc(-c4cccs4)c(=O)n(Cc4cccs4)c3n2)cc1`, the Potency was > 20 µM.

In the case of `O=c1c(-c2cccc(Cl)c2)nc2cncnc2n1Cc1ccc(F)cc1`, the Potency is > 20 µM.

`Cn1cccc1C(=O)N1CCC2(CCN(C(=O)Nc3cccc(C#N)c3)CC2)CC1`: the Potency was > 20 µM.

Take `CS(=O)(=O)Nc1cccc(-c2cncnc2Nc2ccccc2)c1`: the Potency was > 20 µM.

Turning to `O=c1cnc2cnc(Oc3cccc(Cl)c3)nc2n1CCc1ccccc1`, the Potency was > 20 µM.

As to `CCNc1ncc2nc(-c3cc(F)cc(F)c3)c(=O)n(CCc3ccccc3)c2n1`, the Potency was > 20 µM.

As to `COc1ccccc1CCn1c(=O)c(-c2cccc(Cl)c2)nc2cncnc21`, the Potency was > 20 µM.

With `O=C(c1cccc(F)c1)N1CCC2(CCCN(c3ccccn3)C2)CC1`, the Potency is > 20 µM.

Turning to `O=C(c1ccco1)N1CCC2(CC1)CCN(c1ncccn1)CC2`, the Potency was > 20 µM.

For `COCCNc1ncnc2ccc(-c3ccccc3OC)cc12`, the Potency is > 20 µM.

`CS(=O)(=O)N1CCC2(CC1)CN(Cc1nccs1)C2`: the Potency was > 20 µM.

Turning to `Cc1nc2cnc(Nc3ccccc3)nc2n(C[C@H]2CCCO2)c1=O`, the Potency was > 20 µM.

For `N#Cc1ccc(CN2CC[C@@]3(CCCN(C(=O)c4ccncc4)C3)C2)cc1`, the Potency was > 20 µM.

For `COC(=O)N1CCC2(CCN(Cc3cc(C(F)(F)F)cc(C(F)(F)F)c3)CC2)CC1`, the Potency was > 20 µM.

`CC(C)CN1CCCC2(CCN(C(=O)c3csnn3)CC2)C1`: the Potency was > 20 µM.

With `N#Cc1ccc(CN2CCCC3(CCN(C(=O)c4cc(C(F)(F)F)cc(C(F)(F)F)c4)CC3)C2)cc1`, the Potency is > 20 µM.
